Screening results (PubChem BioAssay)
FBW7 act = FBW7 E3 ligase activators, primary screen, biochemical, AlphaScreen, human; hit rate 0.13% among 650,000; AID 1259310, 2017; F-box/WD repeat-containing protein 7 (Homo sapiens), Q969H0; normalized activity (activation), % at 26.1 µM; AlphaScreen FBW7–phospho-cyclin E peptide binding, activator screen; in the data active means normalized activity above about 1.9%;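 further: purified mutant Fbw7 with reduced substrate affinity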
Target sequence (Q969H0 whole entry, looked up): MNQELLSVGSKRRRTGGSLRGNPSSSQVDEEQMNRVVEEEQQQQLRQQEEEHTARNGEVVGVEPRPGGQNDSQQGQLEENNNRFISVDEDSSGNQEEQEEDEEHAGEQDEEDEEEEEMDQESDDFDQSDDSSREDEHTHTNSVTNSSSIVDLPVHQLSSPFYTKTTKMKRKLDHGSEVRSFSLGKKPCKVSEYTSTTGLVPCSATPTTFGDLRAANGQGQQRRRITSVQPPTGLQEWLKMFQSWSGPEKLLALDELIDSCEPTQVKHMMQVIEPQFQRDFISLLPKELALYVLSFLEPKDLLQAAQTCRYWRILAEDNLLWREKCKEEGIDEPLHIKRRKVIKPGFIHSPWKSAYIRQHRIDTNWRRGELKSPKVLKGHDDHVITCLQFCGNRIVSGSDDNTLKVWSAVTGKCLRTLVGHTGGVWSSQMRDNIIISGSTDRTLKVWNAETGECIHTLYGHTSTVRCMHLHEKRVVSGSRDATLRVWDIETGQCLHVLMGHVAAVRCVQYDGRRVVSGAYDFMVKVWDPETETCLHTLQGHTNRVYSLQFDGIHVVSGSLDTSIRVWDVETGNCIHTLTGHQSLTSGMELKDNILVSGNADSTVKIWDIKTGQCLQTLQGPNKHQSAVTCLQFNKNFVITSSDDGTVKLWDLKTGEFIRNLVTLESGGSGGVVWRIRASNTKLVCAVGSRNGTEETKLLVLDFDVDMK
TEAD-YAP block = TEAD-YAP interaction inhibition, primary screen, TEAD-YAP interaction inhibitor project, luminescence, HEK-TIYL cells; AID 1259422, 2018; hit rate 1.4% among 640,000; TEAD-Gal4/YAP UAS-luciferase luminescence; inhibition, % at 9.12 µM; in the data active means inhibition above about 32%;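 further: 0% = median of test compound wells and 100% = reference inhibitor wells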
MITF primary = MITF inhibitors, primary screen, biochemical, AlphaScreen, human; inhibition, % at 2.6 µM; AlphaScreen MITF homodimerization, bead proximity signal; hit rate 0.91% among 650,000; Microphthalmia-associated transcription factor (Homo sapiens), O75030; in the data active means inhibition above about 50%;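 further: 0% = vehicle wells with protein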
GPR151 activ = activators of human GPR151, primary screen, cell-based, PathHunter beta-arrestin, luminescence. G-protein coupled receptor 151 (Homo sapiens), Q8TDV0. hit rate 1% among 650,000. PathHunter beta-arrestin GPR151 cells. activation, % at 11.2 µM; in the data active means activation above about 4.9%;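 further: 0% = median of compound wells and 100% = cells with positive control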
* marks the source's active call; other numbers are inactive results. Rows were chosen to be rich in hits. Some 3.4% of all compounds tested hit in one or more screens of this group.

SMILES	FBW7 act	TEAD-YAP block	MITF primary	GPR151 activ
N#Cc1cccc(NC(=O)CCCc2ccccc2)c1	0	-41	-12	0
CC1CN(C)CCC1CCc1ccc(NC(=O)Cn2cnc3c2c(=O)[nH]c(=O)n3C)cc1 (stereo not drawn)	0	-1	2	1
c1ccc(N2CCN(c3nc(NCCN4CCOCC4)c4ncn(-c5ccsc5)c4n3)CC2)nc1	0	57*	23	-2
O=c1c(O[C@@H]2OC([C@H](O)CO)[C@H](O)[C@H]2O)c(-c2ccc(O)c(O)c2)oc2cc(O)cc(O)c12 (stereo partly drawn)	0	-7	84*	1
Cc1ccc2oc(Cc3ccccc3)nc2c1	0	47*	20	-2
CNC(=O)/C(=C/c1ccco1)NC(=O)c1ccc(C)cc1	0	12	2	1
O=C(NCC1Cc2c(F)ccc(-c3ccc(C(=O)C4CC4)cc3)c2O1)c1cnsn1 (stereo not drawn)	0	56*	-10	-1
CCCc1cc2c(=S)c(-c3ccc4c(c3)OCCO4)c(C)oc2cc1OC	0	-1	-14	1
CCN(CC)C(=O)/C(=C/c1ccccc1)C(C)=O	0	2	-4	1
CCOc1ccc(Nc2nc(N3CCOCC3)c3ccccc3n2)cc1	0	23	-1	1
CC(C)n1cnc2c(NC3CCN(Cc4ccccc4)CC3)nc(Nc3ccncc3)nc21	0	69*	-10	-1
O=C(Nc1ccccc1)c1ccc(NCCO)c([N+](=O)[O-])c1	0	-54	-11	-1
c1cnc2c(CN3CCc4nncn4CC3)cccc2c1	0	10	-12	-1
Cc1cnc(CNc2cc(-c3cncc(-c4ccccc4)c3)nc(C)n2)cn1	0	46*	0	1
Cc1cc(C(=O)CSc2nnc3ccccn23)c(C)n1Cc1ccco1	0	61*	1	-3
CCOc1ccc(NC(=O)C(=O)NCCCO)cc1	1	-11	19	0
Cc1cc(C)c2cc(C)c3nn(CCN(C)C)c(=O)n3c2c1	1	41*	20	0
Cc1ccc(NC(=O)Cc2nn(C)c(=O)c3ccccc23)cc1F	0	20	3	1
CCOC(=O)c1c(N)sc(C(=O)Nc2cccc(OC)c2)c1C	0	52*	18	-8
Cc1nc2cc(NC(=O)c3ccc4c(c3)OCCO4)ccc2s1	0	61*	7	-7
Cc1c(NC(=O)c2ccccc2Cl)c(=O)n(-c2ccccc2)n1C	0	-1	3	2
COc1ccc(-c2cc(-c3c(O)ccc4ccccc34)[nH]n2)cc1	0	89*	4	2
CNC(=O)c1c(NC(=O)c2cc3ccccc3cc2OC)sc2c1CCCC2	0	3	-16	0
CC(=O)Nc1ccc2c(c1)C(=O)Nc1ccccc1O2	0	9	10	0
Cc1cccc(OCC(=O)N/N=C\c2ccc(N(C)C)cc2)c1	0	9	-2	-1
SMILES	FBW7 act	TEAD-YAP block	MITF primary	GPR151 activ
CC(=O)c1cccc(NC(=O)COc2ccc(C(C)(C)C)cc2)c1	0	1	0	1
CCOC(=O)c1ccc(NC(=O)/C=C/c2ccccc2O)cc1	0	-29	35	1
COc1cccc(-c2cnn3c(N4CCC[C@H]4CO)ccnc23)c1	0	59*	3	-1
OC1(c2ccccc2)CSC(=Nc2cccnc2)N1CCCn1ccnc1 (stereo not drawn)	0	43*	18	1
CC(C)(C)c1ccc(C(=O)On2c(-c3ccc(C(C)(C)C)cc3)nc3ccccc3c2=O)cc1	-1	38*	-4	-1
Cc1ccnc(NC(c2ccc(N(C)C)cc2)c2ccc3cccnc3c2O)c1 (stereo not drawn)	0	-56	60*	2
Oc1ccc(CCNc2nc(Nc3ccc(C(F)(F)F)cc3)nc3c2ncn3-c2ccsc2)cc1	0	25	0	-1
Cc1ccc(-c2cn3c(n2)sc2cc(C)ccc23)cc1	1	78*	-5	-4
Cc1cccc(N(CC(=O)Nc2ccccc2)S(C)(=O)=O)c1C	0	-5	5	0
CCNc1nccc(NCc2cccc(C(F)(F)F)c2)n1	0	37*	-3	1
CC1CC(C)CN(c2nc(N)ncc2[N+](=O)[O-])C1 (stereo not drawn)	0	49*	-1	1
Cc1ccccc1-c1ccc(N2CCN(S(C)(=O)=O)CC2)nn1	0	45*	-10	-9
CC(=O)NCCC(=O)NNC(=O)c1ccc(OC(C)C)cc1	0	4	-3	0
Cc1ccc(S(=O)(=O)N2CCN(c3nnnn3-c3ccccc3)CC2)cc1Cl	2.2*	-2	-9	1
CC(=O)N(/C=C1/Sc2ccccc2C1=O)c1ccc(C)cc1	0	59*	12	-3
COCCn1nnnc1CN(Cc1ccco1)Cc1cc2cc(C)ccc2[nH]c1=O	0	-2	8	-1
CN(C)CP(=O)(O)CCn1c2ccccc2c2ccccc21	0	0	-3	0
O=c1oc2cc(Cl)c(O)c(Cl)c2s1	0	14	55*	-1
COc1ccc2cc3c(N)nn(C(=O)c4ccccc4C)c3nc2c1	0	45*	-1	0
Clc1ccc(CNc2ncnc3ccccc23)cc1	0	57*	1	5
Cc1ccc(CNC(=O)CCCCCn2c(SCc3cc(C)ccc3C)nc3ccsc3c2=O)cc1	0	-2	-6	1
CCN1CCN(C(c2nnnn2CCOC)C(C)C)CC1 (stereo not drawn)	0	13	20	0
O=C1c2cccc3c(Oc4ccccc4[N+](=O)[O-])ccc(c23)C(=O)N1n1cnnc1	0	36*	5	-1
CCN1C(=O)c2cccc3c(NC(=O)Cc4ccc(SC)cc4)ccc1c23	0	2	1	2
COc1ccc(N2C(=O)c3ccc(Oc4cccc([N+](=O)[O-])c4)cc3C2=O)cc1	0	-6	-5	-1
c1ccc(-n2cnc3c(NCc4nc5ccccc5[nH]4)nc(-c4csc5ccccc45)nc32)cc1	6.9*	-10	-3	-1
CCOC(=O)N1CCc2c(sc3ncn(CC(=O)c4ccccc4)c(=O)c23)C1	1	49*	4	0
CC(=O)C12OC(C)(C)OC1CC1C3CCC4CC(OC(=O)c5cccc(I)c5)CCC4(C)C3CCC12C (stereo not drawn)	1	-5	12	1
N=C1/C(=C/c2ccc(OCc3ccc4c(c3)OCO4)c(Cl)c2)C(=O)N=C2SC=CN12	0	39*	-5	-5
